Measurements published in PubChem BioAssay (NCI).
Compounds without any hit were thinned out: in the full panel of roughly 83,000, 20% have a hit.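 Step 1: grow cells in 96-well plates. Step 2: add test compound at a single concentration. Step 3: incubate 48 h. Step 4: record percent growth.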 Calls of active or inactive are those of the source. How the source made its calls: active means growth percent below 10; inactive means the rest.

Assays:
Experiment in all cases: NCI-60 one-dose screen, 48 h (100 = growth as untreated, 0 = no growth, -100 = all killed)
Conditions in all cases: 10 µM
[1] = tested on: SR leukemia
[2] = tested on: RPMI-8226 leukemia
[3] = tested on: OVCAR-8 ovarian
[4] = tested on: OVCAR-5 ovarian
[5] = tested on: OVCAR-4 ovarian
[6] = tested on: SK-OV-3 ovarian
[7] = tested on: IGROV1 ovarian
[8] = tested on: OVCAR-3 ovarian
[9] = tested on: HS 578T breast
[10] = tested on: T-47D breast
[11] = tested on: BT-549 breast
[12] = tested on: MDA-MB-435 melanoma
[13] = tested on: SW-620 colon
[14] = tested on: MCF7 breast
[15] = tested on: HCT-116 colon
[16] = tested on: HCC-2998 colon
[17] = tested on: KM12 colon
[18] = tested on: NCI/ADR-RES ovarian

Measured: growth

OCC1OC2C(NC(=S)N2c2ccccc2)C(O)C1O (stereo unspecified)
inactive: [1] 95.6% | [2] 97.1% | [3] 97.2% | [4] 105% | [5] 110% | [6] 105% | [7] 121% | [8] 102% | [9] 88% | [10] 108% | [11] 106% | [12] 98.3% | [13] 98.4% | [14] 103% | [15] 111% | [16] 104% | [17] 103%

COc1ccc2nc(-c3ccc(Cl)cc3)cc(-c3nnc(SC/C(=N\O)c4ccccc4)n3-c3ccccc3)c2c1
inactive: [1] 67.1% | [2] 59.7% | [3] 82.3% | [4] 88.6% | [5] 84.5% | [6] 99.9% | [7] 105% | [8] 86.4% | [9] 92.8% | [10] 63.5% | [11] 90.8% | [12] 83.1% | [13] 90.5% | [14] 69.3% | [15] 67.9% | [16] 115% | [17] 69.2%

COc1ccc2c(c1)C(=O)/C(=C/c1ncc([N+](=O)[O-])n1C)O2
active: [1] 9.33% | [3] -18.2% | [4] 1.74% | [5] -6.9% | [6] -21.7% | [7] -30.4% | [8] -18% | [9] -9.93% | [11] -18.7% | [12] -63.2% | [13] -41% | [14] 5.2% | [15] -10.7% | [16] -64.1% | [17] -36.3%
inactive: [2] 105% | [10] 92%

CCN(CC)CCOc1cccc2c1C(=O)c1ccccc1C2=O
inactive: [1] 88.4% | [2] 86% | [3] 85.7% | [4] 102% | [5] 86.7% | [6] 82.2% | [7] 102% | [8] 102% | [9] 90% | [18] 92.5% | [10] 107% | [12] 100% | [14] 92.1% | [15] 70.4% | [16] 102% | [17] 98%

COc1cc(C(=O)n2nc(-c3cc(OC)c(OC)c(OC)c3)nc2N)cc(OC)c1OC
inactive: [1] 73.5% | [2] 92.4% | [3] 102% | [4] 97% | [5] 94.5% | [6] 87.5% | [7] 105% | [8] 101% | [9] 103% | [10] 77.1% | [11] 100% | [12] 95.8% | [13] 99.9% | [14] 88.3% | [15] 91.1% | [16] 94.9% | [17] 102%

CCN(CC)CCOc1cccc2c1C(=O)c1cccc(OCCN(CC)CC)c1C2=O
active: [14] 9.16% | [15] 7.44%
inactive: [1] 10.3% | [2] 11% | [3] 25.7% | [4] 55.5% | [5] 45.9% | [6] 33.8% | [7] 33.9% | [8] 47% | [9] 78.9% | [18] 86.5% | [10] 92.2% | [12] 32.5% | [13] 20.8% | [16] 54.7% | [17] 33.9%

CNC(=O)c1cn2c3c(c(N4CCN(C)CC4)c(F)cc3c1=O)OC[C@@H]2C
inactive: [1] 90.6% | [2] 96.3% | [3] 106% | [4] 105% | [5] 94.1% | [6] 102% | [7] 111% | [8] 107% | [9] 101% | [10] 98.9% | [11] 104% | [12] 104% | [13] 99.9% | [14] 95.8% | [15] 104% | [16] 108% | [17] 100%

NS(=O)(=O)Oc1ccc(-c2ccc3sccc3c2)cc1
inactive: [1] 115% | [2] 107% | [3] 102% | [4] 88.8% | [5] 97.3% | [6] 108% | [7] 101% | [8] 106% | [9] 44.6% | [10] 105% | [11] 91.1% | [12] 104% | [13] 99.9% | [14] 120% | [15] 95.3% | [16] 99.2% | [17] 101%

NNC(=O)Oc1c(Cl)cc(Cl)cc1[N+](=O)[O-]
inactive: [1] 87.5% | [2] 105% | [3] 109% | [4] 104% | [5] 113% | [6] 102% | [7] 101% | [8] 107% | [9] 104% | [18] 101% | [10] 98.5% | [12] 107% | [13] 105% | [14] 87.9% | [15] 102% | [16] 103% | [17] 106%

COc1ccc(/C=C/c2nnc(/C=C/c3ccc(OC)c(OC)c3)o2)cc1OC
active: [15] 4.83%
inactive: [1] 11.6% | [2] 34% | [3] 42.1% | [4] 41.3% | [5] 57.6% | [6] 34.1% | [7] 22.5% | [8] 17.6% | [9] 43.6% | [10] 19.5% | [11] 25.5% | [12] 10.4% | [13] 18.1% | [14] 22.8% | [16] 54.9% | [17] 33.7%

CN(C)CCCOc1ccccc1NC1=C(Cl)C(=O)C(Nc2ccccc2OCCCN(C)C)=C(Cl)C1=O
active: [1] -4.17% | [2] -40.3% | [3] -84.3% | [4] -60.1% | [5] -98.7% | [6] -24.3% | [7] -44.8% | [8] -90.5% | [10] -37% | [12] -76.2% | [14] -52.7% | [15] -82.5% | [17] -34.2%
inactive: [9] 10.8% | [18] 78.5%

O=S(=O)(O)c1ccc(Cl)cc1
inactive: [1] 92.5% | [2] 102% | [3] 101% | [4] 103% | [5] 114% | [6] 92.6% | [7] 103% | [8] 103% | [9] 101% | [18] 99% | [10] 97.8% | [12] 109% | [13] 101% | [14] 91.4% | [15] 98.4% | [16] 98.9% | [17] 99.2%

CCCCCOC(=O)Nc1nc(=O)n(C2O[C@H](C)[C@@H](O)[C@H]2O)cc1F (stereo partly specified)
inactive: [1] 101% | [2] 101% | [3] 92.3% | [4] 104% | [5] 109% | [6] 93.4% | [7] 107% | [8] 106% | [9] 104% | [10] 102% | [11] 102% | [12] 98.4% | [13] 99.1% | [14] 99.8% | [15] 101% | [16] 101% | [17] 103%

CCCCC(CC)CN=C(N)NC(N)=NCCCCCCN=C(N)NC(N)=NCC(CC)CCCC (stereo unspecified)
active: [1] -67.4% | [2] -46.7% | [3] -71.6% | [4] -87.1% | [5] -57.2% | [6] -38% | [7] -66.8% | [8] -83.6% | [9] -52.6% | [10] -54.3% | [11] -85.2% | [12] -94% | [13] -78% | [14] -75.7% | [15] -85.6% | [16] -88.8% | [17] -94.4%

O=C(/C=C/C=C/c1c(C2CC2)nc2ccccc2c1-c1ccc(F)cc1)c1cccs1
inactive: [3] 18.1% | [5] 24% | [6] 42.6% | [7] 19.1% | [9] 24.4% | [14] 12.4%
active: [1] -6.7% | [2] -26.6% | [4] 1.66% | [8] -2.17% | [10] 4.82% | [11] 3.45% | [12] 2.03% | [13] 6.11% | [15] -32.6% | [16] -12.9% | [17] 9.97%

CCn1c(SCCc2ccccc2)nnc1-c1nn(-c2ccc(Cl)cc2Cl)c(-c2ccc(Cl)cc2)c1C
inactive: [1] 37.6% | [2] 54.1% | [3] 84.5% | [4] 81.7% | [5] 75.6% | [6] 79.1% | [7] 94.1% | [8] 69.1% | [9] 98% | [10] 42.2% | [11] 93.4% | [12] 83.2% | [13] 83.3% | [14] 58.7% | [15] 39.1% | [16] 110% | [17] 69.5%

CC[C@@H]1NC(=O)[C@H]([C@H](O)[C@H](C)C/C=C/c2ccc(CN3C(=O)CCCC3=O)cc2)N(C)C(=O)[C@H](C(C)C)N(C)C(=O)[C@H](CC(C)C)N(C)C(=O)[C@H](CC(C)C)N(C)C(=O)[C@@H](C)NC(=O)[C@H](C)NC(=O)[C@H](CC(C)C)N(C)C(=O)[C@H](C(C)C)NC(=O)[C@H](CC(C)C)N(C)C(=O)CN(C)C1=O
active: [1] -2.59% | [2] 9.26% | [11] 8.44%
inactive: [3] 68.4% | [4] 83.8% | [5] 53.9% | [6] 74.9% | [7] 58.2% | [8] 54.4% | [9] 73.9% | [10] 25.3% | [12] 10.8% | [13] 56% | [14] 25.3% | [15] 16% | [16] 69.6% | [17] 45.9%
